The record followed here is PubChem BioAssay AID1835 (Johns Hopkins Ion Channel Center, 2009).

Among all 2,400 compounds or so, about 750 (31%) were called active.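 How the source made its calls: active means median signal gain over dofetilide-blocked control wells reaching their mean plus 3 SD, so readout 1 at least 0; inactive means the rest.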 Some of the results follow.

The target of this experiment is Voltage-gated inwardly rectifying potassium channel KCNH2 (Homo sapiens) (UniProt Q12809). Briefly: hERG protection against dofetilide inhibition, confirmation, cell-based, thallium flux, duplicate retest, dofetilide IC70 (AID 1835). The following applies: hERG cell line, FluxOR thallium flux, dofetilide-blocked; at 10 µM; active compounds read high. A general note: Block of hERG is tested as a sign of cardiac risk.
Voltage-gated inwardly rectifying potassium channel KCNH2 (Homo sapiens), sequence (Q12809 whole entry, looked up): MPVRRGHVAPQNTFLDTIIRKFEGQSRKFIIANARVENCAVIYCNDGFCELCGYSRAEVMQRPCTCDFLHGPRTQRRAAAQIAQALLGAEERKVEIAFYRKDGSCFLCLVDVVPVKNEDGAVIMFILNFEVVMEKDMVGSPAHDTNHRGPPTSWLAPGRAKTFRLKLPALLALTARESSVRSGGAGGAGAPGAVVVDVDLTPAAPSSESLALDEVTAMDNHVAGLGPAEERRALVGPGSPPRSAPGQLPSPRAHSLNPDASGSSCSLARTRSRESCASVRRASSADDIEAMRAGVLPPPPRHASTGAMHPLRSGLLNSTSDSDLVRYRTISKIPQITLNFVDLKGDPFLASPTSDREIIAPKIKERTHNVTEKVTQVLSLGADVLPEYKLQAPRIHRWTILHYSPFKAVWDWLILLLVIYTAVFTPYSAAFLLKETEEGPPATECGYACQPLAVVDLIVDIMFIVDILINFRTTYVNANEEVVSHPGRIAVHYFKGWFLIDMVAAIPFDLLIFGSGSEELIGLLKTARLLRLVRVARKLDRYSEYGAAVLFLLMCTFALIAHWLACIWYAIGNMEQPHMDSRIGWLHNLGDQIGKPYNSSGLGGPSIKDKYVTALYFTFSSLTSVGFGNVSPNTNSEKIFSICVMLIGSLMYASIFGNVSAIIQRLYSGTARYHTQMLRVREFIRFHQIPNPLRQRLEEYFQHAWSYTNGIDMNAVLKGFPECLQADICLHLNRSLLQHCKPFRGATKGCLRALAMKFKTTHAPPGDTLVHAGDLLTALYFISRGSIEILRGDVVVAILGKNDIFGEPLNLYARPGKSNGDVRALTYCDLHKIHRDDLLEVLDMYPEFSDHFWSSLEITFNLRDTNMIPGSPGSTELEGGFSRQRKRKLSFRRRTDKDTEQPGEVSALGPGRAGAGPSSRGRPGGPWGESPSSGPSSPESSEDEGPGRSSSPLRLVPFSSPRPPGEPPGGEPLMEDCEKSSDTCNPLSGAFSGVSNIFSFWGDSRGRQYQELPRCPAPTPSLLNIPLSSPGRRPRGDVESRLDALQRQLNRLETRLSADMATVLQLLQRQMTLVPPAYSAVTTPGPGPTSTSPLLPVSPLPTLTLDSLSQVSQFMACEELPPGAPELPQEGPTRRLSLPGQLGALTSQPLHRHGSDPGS
For the compound `CCOc1ccc2nc(/N=C/c3nc(-c4ccc(Br)cc4)oc3O)sc2c1`, the activity increase over dofetilide control, less the hit threshold was 11% (active).
The result for `O=C(CN1C(=O)c2ccccc2S1(=O)=O)NCCSCc1ccccc1Cl` reads -16% (inactive); that for `O=C(CCc1ccc(S(=O)(=O)N2CCCCC2)cc1)c1nnc(-c2ccccc2)o1`, -14% (inactive).
For the compound `Cc1ccc(-n2c(=O)c3cc4c(=O)n(-c5ccc(C)c(C)c5)c(=O)c4c(C(=O)c4ccc(C(=O)O)cc4)c3c2=O)cc1C`, the activity increase over dofetilide control, less the hit threshold was -8% (inactive).
The result for `CCOC(=O)c1sc(NC(=S)NC(=O)c2cccc(OC)c2)nc1C` reads 7% (active).
`COC(=O)c1c(NC(=O)CN2CCOCC2)sc2c1CCC(C)C2` (stereo not given): the activity increase over dofetilide control, less the hit threshold is -13% (inactive).
The result for `CCOc1cc(C(=O)NC)cc(OCC)c1OCC` reads -13% (inactive); that for `Cc1ccc(-c2c(=O)n(O)c3ccccc3[n+]2[O-])cc1`, 52% (active); that for `CCOC(=O)C1C(c2ccccc2)C(C(=O)OCC)C1c1ccccc1` (stereo not given), -6% (inactive).
Take `COc1ccc(-c2nn(-c3ccccc3)cc2C(=O)Nc2cccc(C(=O)O)c2)cc1[N+](=O)[O-]`: the activity increase over dofetilide control, less the hit threshold is -27% (inactive).
The result for `CCCn1c(CC)nc([N+](=O)[O-])c1S(=O)(=O)c1ccccc1` reads 3% (active); that for `O=C(Nc1ccc(-c2csc(Nc3cccc(C(F)(F)F)c3)n2)cc1)c1ccccc1`, -25% (inactive).
The result for `Cc1cc(NC(=O)CCCn2cnc([N+](=O)[O-])n2)no1` reads -9% (inactive); that for `COc1ccccc1NC(=O)Cc1nnc(SCC(=O)Nc2nccs2)n1C`, -10% (inactive).
The result for `CCOc1ccc2[nH]c(=O)c(CN(Cc3ccc(C)cc3)C(=O)N3CCCC3)cc2c1` reads -8% (inactive).
As for `CCCCOC(=S)NC(=O)c1sc2ccccc2c1Cl`, the activity increase over dofetilide control, less the hit threshold is 86% (active).
On to `O=c1[nH]c(SCc2cccc(Cl)c2)nc2ccccc12`, for which the activity increase over dofetilide control, less the hit threshold is -14% (inactive).
On to `O=C(CCC(=O)Nc1ccccc1)NNC(=O)c1ccco1`, for which the activity increase over dofetilide control, less the hit threshold is -12% (inactive).
The result for `CSCC[C@H](NC(=O)Nc1ccc(C)cc1C)C(=O)O` reads -8% (inactive); that for `CN(CC(=O)Nc1ccc(OC(F)(F)F)cc1)S(=O)(=O)c1cnc[nH]1`, -9% (inactive); that for `Cc1nc(NC(=O)c2ccco2)sc1C(=O)O`, -10% (inactive).
Take `COc1cccc(NC(=O)c2cncs2)c1`: the activity increase over dofetilide control, less the hit threshold was -13% (inactive).
The result for `O=C1CN(C(=O)COc2ccccc2F)c2ccccc2N1` reads -17% (inactive).
As for `O=C(NC(=S)Nc1ccccc1Cl)c1csnn1`, the activity increase over dofetilide control, less the hit threshold is 79% (active).
Take `N#CCCn1cc(/C=N/NC(=O)c2ccncc2)c(-c2ccc(F)cc2)n1`: the activity increase over dofetilide control, less the hit threshold is -2% (inactive).
Regarding `O=c1c(Cc2ccccc2)c(O)nc2n1CCCS2`, the activity increase over dofetilide control, less the hit threshold is -3% (inactive).
For `O=C(O)CCCn1cc(NC(=O)COc2ccc(F)cc2)cn1` the value was -17% (inactive).
With `O=[N+]([O-])c1ccc(Nc2ccc(Cl)cc2)nc1`, the activity increase over dofetilide control, less the hit threshold is -17% (inactive).
Take `COc1ccc(S(=O)(=O)n2nc(C)c(S(=O)(=O)N3CCOCC3)c2C)cc1OC`: the activity increase over dofetilide control, less the hit threshold was -10% (inactive).
With `COc1cccc(/C=C2/C(=O)NN(c3ccc(C)c(C)c3)C2=O)c1`, the activity increase over dofetilide control, less the hit threshold is -14% (inactive).
For `CC1c2nc3ccccc3n2C(CC(=O)NCCCN2CCOCC2)C(=O)N1Cc1ccccc1` (stereo not given) the value was -8% (inactive); for `CC1CCCCC1NC(=S)NC(=O)c1sc2ccccc2c1Cl` (stereo not given), 5% (active).
Turning to `COC(=O)C1=NN(C(=O)c2ccc(Cl)cc2)C(O)(c2ccccc2)C1` (stereo not given), the activity increase over dofetilide control, less the hit threshold was 74% (active).
Consider `CCOC(=O)c1sc2ncnc(NCc3ccco3)c2c1C`, for which the activity increase over dofetilide control, less the hit threshold is 34% (active).
On to `CC1CCCN(C(=O)COC(=O)c2cc(-c3cccs3)nn2-c2ccccc2)C1` (stereo not given), for which the activity increase over dofetilide control, less the hit threshold is -29% (inactive).
The result for `CCCSc1cc(NCCOC(C)=O)c([N+](=O)[O-])c2nonc12` reads -13% (inactive); that for `COc1ccc2nc(/N=C/c3c(C)[nH]n(-c4ccc(C)cc4)c3=O)sc2c1`, 62% (active); that for `Cc1[nH]n(-c2cccc3ccccc23)c(=O)c1/C=N/c1sc2c(c1C#N)CCC2`, 3% (active).
For `O=C(COc1ccc2c3c(c(=O)oc2c1)CCC3)NCC1CCC(C(=O)O)CC1` (stereo not given), the activity increase over dofetilide control, less the hit threshold is -7% (inactive).
Consider `CCOc1ccc(NC(=S)NC(=O)c2ccco2)cc1`, for which the activity increase over dofetilide control, less the hit threshold is 10% (active).
For the compound `O=C(NC(=S)N1CCc2ccccc21)c1ccccc1`, the activity increase over dofetilide control, less the hit threshold was 43% (active).
As for `COc1cc(C(=O)NCc2ccc(-c3nc4ccccc4o3)cc2)cc(OC)c1OC`, the activity increase over dofetilide control, less the hit threshold is -12% (inactive).
Take `Cc1cc(C)cc(NC(=O)N2CCCC2C(=O)Nc2ccc(-n3cnnn3)c(C)c2)c1` (stereo not given): the activity increase over dofetilide control, less the hit threshold was -28% (inactive).
Regarding `Cc1cc(-c2nnc(SCC(=O)Nc3ccc(C(F)(F)F)cc3)n2C)no1`, the activity increase over dofetilide control, less the hit threshold is -23% (inactive).
For `O=c1c2cc(Br)ccc2nc(-c2ccc(Cl)cc2)n1O` the value was 101% (active); for `O=C(COC(=O)C1CCC(=O)N1)Nc1ccc(Oc2ccccc2)cc1` (stereo not given), -9% (inactive); for `CC(=O)Cn1c(=O)c2c(nc3n2CCCN3Cc2ccccc2)n(C)c1=O`, -13% (inactive).
For `Cc1cc(Cl)c(S(=O)(=O)N2CCSCC2)cc1OCC(=O)NC1CCCCC1` the value was -8% (inactive); for `CNC(=O)c1ccc(NC(=O)CN2c3cccc4cccc(c34)S2(=O)=O)cc1`, 61% (active); for `O=C1C2CC=CCC2C(=O)N1c1ccc(Cc2ccncc2)cc1` (stereo not given), 3% (active).
In the case of `O=C(NCCc1ccc(F)cc1)c1coc(=O)c(Br)c1`, the activity increase over dofetilide control, less the hit threshold is -17% (inactive).
For `O=C(C[n+]1ccccc1)N/N=C/c1ccc(Cl)c(Cl)c1` the value was -13% (inactive); for `Cc1ccc(-n2nc(C)c3c2OC(N)=C(C#N)C3c2ccoc2)cc1` (stereo not given), -19% (inactive).
For `CC(C)C(=O)Nc1ccc(NC(=O)CCc2ccccc2)cn1` the value was -14% (inactive); for `COC(=O)c1c(N2C(=O)CC(Sc3ncccc3C(=O)O)C2=O)sc(C)c1C` (stereo not given), -14% (inactive).
Consider `Cc1cccc(NC(=S)c2nc3ccccc3s2)c1`, for which the activity increase over dofetilide control, less the hit threshold was -12% (inactive).
For the compound `O=[N+]([O-])c1ccc(Cl)c(/C=N/Nc2nc(N3CCOCC3)nc(N3CCOCC3)n2)c1`, the activity increase over dofetilide control, less the hit threshold was -18% (inactive).
For `O=S(=O)(NCc1ccc(Cl)cc1Cl)c1ccc(N2CCOCC2)nc1`, the activity increase over dofetilide control, less the hit threshold is -25% (inactive).
The result for `COc1ccccc1C(=O)NNC(=S)NC(=O)c1sc2ccccc2c1Cl` reads 43% (active).
Consider `CC(C)(C)n1nnnc1C(c1cc2cc3c(cc2[nH]c1=O)OCCO3)N1CCSCC1` (stereo not given), for which the activity increase over dofetilide control, less the hit threshold was -11% (inactive).
For `CNC(=O)c1c(O)c2cccc3c2n(c1=O)CC3` the value was -17% (inactive).
In the case of `O=C(NC(=S)NCCc1ccc(Cl)cc1)c1ccco1`, the activity increase over dofetilide control, less the hit threshold was -7% (inactive).
In the case of `COc1ccc(C(=O)NC(=S)N(Cc2ccccc2)Cc2ccccc2)cc1`, the activity increase over dofetilide control, less the hit threshold was 43% (active).
For `COc1ccccc1NC(=O)C1CCCN1C(=O)NCc1ccccc1` (stereo not given) the value was -21% (inactive).
The result for `C=Cc1ccc(Cn2c(=O)n(CCCOC)c(=O)c3sccc32)cc1` reads -14% (inactive); that for `Cc1cccc(Cn2c(O)c(N=NC(=S)Nc3ccccc3F)c3ccccc32)c1`, 4% (active).
Consider `O=[N+]([O-])c1cccc(NC(=S)Nc2nc(-c3ccccc3Cl)cs2)c1`, for which the activity increase over dofetilide control, less the hit threshold is -7% (inactive).
For `CCCOc1ccc(-c2c(=O)n(O)c3ccccc3[n+]2[O-])cc1` the value was 51% (active); for `CCOC(=O)N1CCN(C(=O)c2ccc(CN(c3ccc(C)c(C)c3)S(C)(=O)=O)cc2)CC1`, 8% (active).
For `S=c1[nH]c(-c2ccccc2)cs1` the value was 66% (active).
The result for `CCCn1c(SC(C)C(=O)N2CCOCC2)nc2ccc(Br)cc2c1=O` (stereo not given) reads -11% (inactive); that for `O=C1c2ccccc2C(=O)N1CCc1nc(-c2ccccn2)no1`, -12% (inactive); that for `Cc1cccc(-n2cc(-c3ccccc3)[nH]c2=S)c1`, -6% (inactive).
Regarding `O=C(NC(=S)Nc1ccc(C(F)(F)F)cc1)c1csnn1`, the activity increase over dofetilide control, less the hit threshold is 60% (active).
The result for `S=c1nc(-c2ccccc2)[nH]c2ccc(Br)cc12` reads 95% (active); that for `Cc1cc(=O)oc(C)c1C(=O)NCCC(C)C`, -17% (inactive).
For `CCOC(=O)N1CCN(C(=O)c2ccc(C)c(S(=O)(=O)Nc3ccccc3)c2)CC1`, the activity increase over dofetilide control, less the hit threshold is -1% (inactive).
Take `CCOc1ccc(NC(=S)NS(=O)(=O)c2cc(Br)ccc2OCC)cc1`: the activity increase over dofetilide control, less the hit threshold is 37% (active).
For `COC(=O)c1ccc(C(=O)NC(=S)Nc2nc3c(s2)CCCC3)cc1` the value was 13% (active).
For `CC1=NN(c2ccccc2)C(=O)/C1=C/c1ccc(-c2ccc(C)c(C(=O)O)c2)o1` the value was -18% (inactive); for `CCC(C)(C(=O)NC1CCCC1)N(C(=O)c1ccccn1)c1ccccc1` (stereo not given), -17% (inactive); for `O=C(COc1ccc(Br)cc1Cl)NC(=S)N1CCc2ccccc21`, -4% (inactive).
For `CN(Cc1cccc(C(F)(F)F)c1)Cc1nc(-c2cnccn2)no1` the value was -8% (inactive); for `CCOC(=O)c1sc2ncnc(NCC(c3cccs3)N(C)C)c2c1C` (stereo not given), 40% (active).
For the compound `CCC1(CC)Cc2ccccc2-c2[nH]c(=S)[nH]c(=O)c21`, the activity increase over dofetilide control, less the hit threshold was -6% (inactive).
The result for `CCCCn1c(-c2csc(C(C)C)c2)n[nH]c1=S` reads 8% (active); that for `COc1ccc(C(=O)NN/C(C)=C/C(=O)c2ccccc2)cc1`, -26% (inactive); that for `O=C(O)CCCNC(=O)c1nn(Cc2ccccc2)c(=O)c2ccccc12`, 3% (active).
For `CC(C)C12CN3CC(C(C)C)(CN(C1)C31C(=O)Nc3ccccc31)C2=O` (stereo not given) the value was -24% (inactive); for `CC(C)CCNC(=O)CCc1nnc(Cc2c[nH]c3ccccc23)o1`, -9% (inactive); for `O=C1NC(=O)/C(=C/c2cc3c(cc2Br)OCO3)S1`, -17% (inactive).
For `COc1cc(NC(=O)c2cc(-c3cccnc3)nc3ccc(C)cc23)c(OC)cc1Cl`, the activity increase over dofetilide control, less the hit threshold was -17% (inactive).
With `CN1C(=O)/C(=N/OC(=O)c2ccccc2)c2ccccc21`, the activity increase over dofetilide control, less the hit threshold is 3% (active).
For `Cc1ccccc1NC(=O)CC1S/C(=N/c2nccs2)N(C)C1=O` (stereo not given), the activity increase over dofetilide control, less the hit threshold is 0% (inactive).
With `Cc1ccc(N2C(=O)c3ccccc3C2(O)c2ncc[nH]2)cc1` (stereo not given), the activity increase over dofetilide control, less the hit threshold was -18% (inactive).
Take `Cc1c(N2C(=O)/C(=C\c3ccccc3O)SC2=S)c(=O)n(-c2ccccc2)n1C`: the activity increase over dofetilide control, less the hit threshold is 14% (active).
With `Cc1cccc(NC(=S)NC(=O)c2ccc(Br)o2)c1`, the activity increase over dofetilide control, less the hit threshold was 33% (active).
The result for `CCCCCCc1cc2cc(-c3nnc(-c4ccccc4O)o3)c(=O)oc2cc1O` reads -16% (inactive).
Take `COc1ccc(C)cc1NC(=O)C(=O)NNC(=O)c1ccco1`: the activity increase over dofetilide control, less the hit threshold is 55% (active).
For `O=C(C1CC(=O)N(c2ccc3c(c2)OCCO3)C1)N1CCCC(C(F)(F)F)C1` (stereo not given), the activity increase over dofetilide control, less the hit threshold is -15% (inactive).
